Data as given in PubChem BioAssay (EPA / NIEHS).
“And” between values parts separate entries of the source, which are not always exact repeats. Equal entries are not always repeated. Results filed as inconclusive are left out. Some structures have more than one record in an assay (separate samples or runs), and their calls can disagree. The source made the active and inactive calls. How the source made its calls: active means hit-call score of the fitted dose curve at least 0.9, where 1 is the maximum; inconclusive means response in the unintended direction; inactive means score below 0.9.

These compounds were tested against Cellular tumor antigen p53 (Homo sapiens) (UniProt P04637) (assay: TOX21_p53_BLA_p4_ratio: Tox21 HCT-116 p53 Agonism Beta-lactamase Assay, Ratio, Phase 4 (AID 2283601)).
Summary of the method: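 HCT-116 p53 beta-lactamase reporter cells (4000/well) preincubated 5 h, then compound (217-fold dilution of DMSO stock) for 16 h at 37C. CCF4-AM substrate added 2 h at room temperature; 460/530 nm emission ratio fitted upward versus DMSO.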

Sequence of Cellular tumor antigen p53 (Homo sapiens) (P04637 whole entry, looked up): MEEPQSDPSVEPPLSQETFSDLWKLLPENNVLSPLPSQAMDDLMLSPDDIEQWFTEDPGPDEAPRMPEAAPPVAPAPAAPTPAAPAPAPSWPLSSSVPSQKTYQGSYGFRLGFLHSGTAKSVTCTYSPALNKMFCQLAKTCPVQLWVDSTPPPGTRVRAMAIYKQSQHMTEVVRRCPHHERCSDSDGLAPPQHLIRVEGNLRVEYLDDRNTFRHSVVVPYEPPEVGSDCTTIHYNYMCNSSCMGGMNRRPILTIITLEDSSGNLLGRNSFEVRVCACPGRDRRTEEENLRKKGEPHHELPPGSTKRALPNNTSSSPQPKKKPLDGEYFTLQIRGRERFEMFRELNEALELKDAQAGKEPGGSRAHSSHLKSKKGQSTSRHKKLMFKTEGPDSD

For `O=C1c2ccccc2C(=O)N1SC1CCCCC1`, which AC50 is on record?
The AC50 was 76 µM (active).

And the outcome?
Its outcome is “inactive”.

For `c1ccc2c(c1)c1cccc3ccc4cccc2c4c31`, which outcome is on record?
The outcome was “inactive”.

Which outcome does the source give for `O=C(Cl)c1cccc(C(=O)Cl)c1` here?
Its outcome is “inactive”.

For `CCCCC/C=C/C=C/C=O`, which outcome is on record?
The outcome was “inactive”.

With `CCn1c2ccccc2c2cc(N)ccc21` as the compound, how does the AC50 read?
Its AC50 is 64 µM (active).

What about the outcome of the same compound?
The outcome was “inactive”.

What does the source list for `CNCCCC12CCC(c3ccccc31)c1ccccc12`?
AC50: 87 µM (active); outcome: inactive

For `CC(CN1c2ccccc2Sc2ccccc21)N(C)C` (stereo not given), which outcome is on record?
The outcome was “inactive”.

`C=C(C)C(=O)Nc1ccc(Cl)c(Cl)c1` was tested. Which AC50 did it give?
The AC50 was 68 µM (active).

And the outcome?
The outcome was “inactive”.

Which AC50 does the source give for `Cc1ccc(O)c(C(C)(C)C)c1` here?
The AC50 was 72.2 µM (active) and 68.5 µM (active).

With `CC(=O)OCCOC(C)=O` as the compound, how does the outcome read?
Its outcome is “inactive”.

For `O=C1OC2(c3cc(Br)c(O)c(Br)c3Oc3c2cc(Br)c(O)c3Br)c2c(Cl)c(Cl)c(Cl)c(Cl)c21`, which AC50 is on record?
The AC50 was 48.7 µM (active) and 26.5 µM (active).
